Data taken from PubChem BioAssay AID1531 (NMMLSC, 2009).
In all, about 290,000 compounds went through this assay and about 3,300 (1.1%) were called active. The sample holds actives, similar compounds and a random draw of the others, so the mix is not that of the screen. Rule as the data show it: active = binding response below about 67% or above about 130%; inconclusive = no clear call, values can overlap the other calls; inactive = in between.

The molecules below were run against Mitogen-activated protein kinase kinase kinase 2 (Homo sapiens) (UniProt Q9Y2U5) (assay: modulators of MEK5 binding to wildtype MEKK2, primary screen, biochemical, multiplex bead flow cytometry, Alexa488-MEK5 (AID 1531)). Settings: Alexa488-MEK5 binding to MEKK2 WT, at 10 µM, actives lie on both sides.

Binding response (% of control), active:
COC(=O)c1[nH]c2ccccc2c1NC(=O)CN1CCCc2ccccc21 -2%
COC(=O)c1c(NC(=O)COc2ccc(Cl)cc2Cl)sc2c1CC(C)(C)NC2(C)C 147%
CN(C)CCCN(C(=O)c1ccc(S(=O)(=O)N2CCCCCC2)cc1)c1nc2ccc(Br)cc2s1 237%
CCOc1ccc2nc(N(CCCN(C)C)C(=O)c3ccc(C(=O)c4ccccc4)cc3)sc2c1 155%
COc1cccc(C2CC(c3ccccc3)=NN2S(=O)(=O)c2ccccc2)c1OC (centres undefined) 20% [inhibitor]
Cc1ccc(NC(=S)N(CCCN2CCCC2)Cc2cccn2Cc2ccc(Cl)cc2)cc1 181%
OCCNc1nc(Nc2ccc(Cl)c(Cl)c2)nc2ccccc12 150%
Cc1cccc(-c2ncc(CN3CCC(CO)(CCCc4ccccc4)CC3)cn2)c1 163%
Cc1c(CN2CCC(CO)(CCOc3ccccc3)CC2)[nH]c2ccc(Cl)cc12 227%
COc1cccc2sc(N(CCCN(C)C)C(=O)C(c3ccccc3)c3ccccc3)nc12 178%
CNC(C)C#Cc1ccc2sc3cc(OC)c(OC)cc3c(=O)c2c1 (centres undefined) 136%

Binding response (% of control), inactive:
Cc1ccc2c(C)c(C(=O)N(C)Cc3ccncn3)oc2c1C 98%
CCOCCCn1c(SCC(=O)Nc2cc(OC)ccc2OC)nc2ccccc2c1=O 105%
CC(C(=O)c1ccc(-c2ccccc2)cc1)[n+]1cccc(Br)c1 (centres undefined) 123%
CCCNC(=O)NCc1ccc(N2CCCC2=O)cc1 98%
CCc1ccc(S(=O)(=O)Nc2cc3c(cc2N2CCCCC2)n(C)c(=O)c(=O)n3C)cc1 101%
O=C(C1CCC(=O)N(C2CC2)C1)N1CCN(c2ccc(Cl)cc2)CC1 (centres undefined) 104%
CN(CC1CCCO1)S(=O)(=O)c1ccc(C(=O)Nc2ccc(F)cc2)cc1 (centres undefined) 98%
CCCCN(CCCC)CCNC(=O)CN1C(=O)COc2ccc(S(=O)(=O)N3CCOCC3)cc21 103%
O=C1/C(=C\c2ccsc2)NC(=S)N1c1ccccc1 87%
C(=N\N1CCN(c2ccccn2)CC1)/C1=C(N2CCOCC2)C(=C/c2ccccc2)/CC1 104%
O=C(CN1CCN(C2CCCCC2)CC1)Nc1ccccc1N1CCCCC1 109%
CN1CCN(/N=C/c2ccc(-c3ccc([N+](=O)[O-])cc3)o2)CC1 103%
CN1CCN(c2ccc(NC(=O)c3ccccc3)cc2)CC1 111%
COc1ccc(CNC(=O)C2CCN(S(=O)(=O)N3CCOCC3)CC2)cc1 100%
CCOC(=O)CSc1nc2ccc(C)cc2n2cnnc12 96%
COc1ccc(N2CCN(CCNC(=O)Nc3cc(Cl)ccc3Cl)CC2)cc1 113%
NS(=O)(=O)c1ccc(-c2ccc(/C=C3\SC(=O)NC3=O)o2)cc1 102%
CCc1cccc(CC)c1NC(=S)NCc1ccc2[nH]c(C)cc2c1 102%
CC1CCC(NC(=O)c2ccc(N3CCCC3=O)cc2)CC1 (centres undefined) 105%
C=CCOC(=O)C1=C[C@H](c2ccc(Br)cc2)C[C@H](OCCCCO)O1 95%
COc1ccc(CN2[C@@H](CC(=O)O)c3cc(F)ccc3S2(=O)=O)cc1 84%
CSc1nnc(NC(=O)c2nc(S(=O)(=O)Cc3ccc(C)cc3)ncc2Cl)s1 101%
NC(N)=N/N=C/c1ccc(Cl)c([N+](=O)[O-])c1 109%
O=C(NCC(=O)N(c1ccccc1)C(C(=O)NCC1CCCO1)c1ccccc1)c1cccs1 (centres undefined) 103%
NS(=O)(=O)c1cccc(NC(=O)CN2CCCc3ccccc32)c1 99%
CCOC(=O)Nc1ccc2c(c1)N(C(=O)CCCl)c1ccccc1[S@]2=O 107%
CS(=O)(=O)N(CC(=O)N1CCCCCC1)c1cccc(Cl)c1Cl 108%
Cc1ccc2c(c1)N(CC(=O)NCCCN1CCCCC1)C(=O)c1cccnc1O2 106%
CCOC(=O)c1ccc(NC(=O)c2c(NCc3ccccc3)[nH]c(=O)[nH]c2=O)cc1 102%
COc1ccc(N2CCN(C(=O)[C@@H](NC(=O)c3cc(OC)cc(OC)c3)C(C)C)CC2)cc1 108%
O=C(CC1SCCNC1=O)Nc1ccc(Cl)cc1 (centres undefined) 87%
O=C(Nc1ccccc1[N+](=O)[O-])C1C(c2ccccc2)=C1c1ccccc1 97%
COc1ccc2[nH]c3nc(SCC(=O)NC4CC4)nnc3c2c1 104%
CCCn1c(C)cc(/C=C(\C#N)C(=O)OCC(=O)Nc2cc(OC)c(OC)c(OC)c2)c1C 106%
Cc1cccc(OCC(O)CN2CCN(S(=O)(=O)c3ccc(C)cc3C)CC2)c1 (centres undefined) 95%
Cc1ccc2c(c1)N(CC(=O)N1CCC(O)CC1)C(=O)CO2 94%
COCCCNC(=S)N1CCN(c2nc(-c3cccc(OC)c3)cs2)CC1 95%
CC1CCC2CCCCC2N1C(=O)c1cc([N+](=O)[O-])cc([N+](=O)[O-])c1 (centres undefined) 97%
CCCCOC(=O)Cn1c(=O)n(CC(=O)OCCCC)c2cc(C)ccc21 97%
Cc1ccc(CC2CC(=O)N(c3cc(C)ccc3C)C2=O)cc1 (centres undefined) 101%
COc1ccccc1N1CCN(c2nc(C)cc(=O)[nH]2)CC1 107%
O=C(O)c1ccccc1-c1ccccc1C(=O)NCCc1ccccc1 100%
CCOc1cc(C2C(C(=O)c3ccco3)=C(O)C(=O)N2Cc2ccccc2)ccc1O (centres undefined) 93%
COC(=O)CCCC1=CC2=CC(=O)C(C)(OC(=O)c3cccs3)C(=O)C2=CN1CC1CC1 (centres undefined) 87%
CCS(=O)(=O)C1=NSC2=NC(=O)/C(=C\c3cc(C)n(-c4cccc(OC)c4)c3C)C(=N)N21 98%
Cc1cc(C)c(NC(=O)c2oc3ccccc3c2COc2ccccc2)c(C)c1 100%
Cc1nn(CC(=O)NCCc2ccccc2)c(=O)c2cc3occc3n12 111%
O=C(Nc1nc2ccc([N+](=O)[O-])cc2s1)c1ccc(S(=O)(=O)N2CCCc3ccccc32)cc1 91%
